In PubChem BioAssay (NCATS):
Results filed as inconclusive are left out. Activity calls are given as the source filed them. The call rests on the fitted dose curve; in most records, active means well fitted cell-killing curve with a large enough effect; inconclusive means small, poorly fitted or top-dose-only effect, or effect the other way; inactive means flat fitted curve, though single readings scatter. *1 amine or outer side, *2 acyl side, *3 side chain or, on linkers, in order; H or OH if unused. Where a SMILES comes first, the peptide text is derived from it. Bridges are numbered along the chain shown (N, C = ends). [ ]: non-standard residue; d: D form. The star is where a group is joined. ξ: configuration not given here. ξhTyr(3S-OH,4S-OH,3'-OSO3H) = NC(C(=O)O)[C@H](O)[C@@H](O)c1ccc(O)c(OS(=O)(=O)O)c1; Orn(4R-OH,5R-OH) = O=C([C@H](C[C@@H](O)[C@@H](O)N[*:3])N[*:1])[*:2]; X2 = CCCCCOc1ccc(-c2cc(-c3ccc(C(=O)*)cc3)no2)cc1; X3 = C[C@H]1CN([*:1])C(C(=O)[*:2])[C@H]1O; ξGln(3R-OH) = NC(=O)C[C@@H](O)C(N)C(=O)O; ξPro(4R-OH) = O=C(O)C1C[C@@H](O)CN1; ξThr(3R) = C[C@@H](O)C(N)C(=O)O

Key:
Experiment in all cases: Primary qHTS to identify gynecologic anti-cancer compounds using libraries of approved drugs and bioactive compounds (AID 1345084); further: nearly all actives have a fitted effect of over 55% in size
Conditions in all cases: Gynecologic cancer cell panel viability, ATPlite luminescence, 48 h; series mostly up to 57.5 µM
OV90 = tested on: OV90
Method in brief: (§1)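 48 h compound exposure at 37 C, 5% CO2; five-point qHTS. ATPlite luminescence readout of cell ATP.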

PA-1 = tested on: PA-1
Method in brief: as §1

SKOV3 = tested on: SKOV3
Method in brief: as §1

Tov-21-G = tested on: Tov-21-G
Method in brief: as §1

Tov112D = tested on: Tov112D
Method in brief: as §1
On the % scale 0 is the no-effect control and ±100 the full control effect.

COc1cc(O)cc2c1C(=O)OC(C)CCCCCCC2 (stereo not given)
inactive: Potency (OV90) | Potency (PA-1) | Potency (SKOV3) | Potency (Tov-21-G) | Potency (Tov112D)

CC(=O)N[C@H]1[C@H](O[C@H]2CC[C@]3(C)C4CC=C5[C@@H]6CC(C)(C)CC[C@]6(C(=O)O)[C@H](O)C[C@@]5(C)[C@]4(C)CC[C@H]3C2(C)C)O[C@H](CO)[C@@H](O)[C@@H]1O (stereo not given in full)
inactive: Potency (OV90) | Potency (PA-1) | Potency (SKOV3) | Potency (Tov-21-G) | Potency (Tov112D)

CCCC(=O)Nc1cccc(NC(=O)c2ccccc2Br)c1
inactive: Potency (OV90) | Potency (PA-1) | Potency (SKOV3) | Potency (Tov-21-G) | Potency (Tov112D)

CC(=O)OC/C(=C/C(=O)O)CC[C@@H]1C(C)=CC(=O)[C@@H]2C(C)(C)CCC[C@@]12C
inactive: Potency (OV90) | Potency (PA-1) | Potency (SKOV3) | Potency (Tov-21-G) | Potency (Tov112D)

Cc1[nH]c2ccccc2c1CC(=O)N[C@@H](Cc1ccccc1)C(=O)N(C)c1ccccc1
inactive: Potency (OV90) | Potency (PA-1) | Potency (SKOV3) | Potency (Tov-21-G) | Potency (Tov112D)

CC(=O)OC[C@@]12C(=O)C[C@@H](C)[C@]3(C[C@@H](c4ccoc4)OC3=O)[C@H]1CC[C@H](OC(C)=O)[C@]21CO1
inactive: Potency (OV90) | Potency (PA-1) | Potency (SKOV3) | Potency (Tov-21-G) | Potency (Tov112D)

CC(=O)OC1C(CO)OC(O[C@H]2[C@H](OC(=O)[C@]34CCC(C)(C)C[C@H]3C3=CCC5[C@@]6(C)CC[C@H](O[C@@H]7O[C@H](C(=O)O)[C@@H](O)[C@H](O[C@@H]8OC[C@@H](O)[C@H](O)[C@H]8O)[C@H]7O[C@@H]7O[C@H](CO)[C@H](O)[C@H](O)[C@H]7O)[C@@](C)(C=O)C6CC[C@@]5(C)[C@]3(C)C[C@H]4O)O[C@H](C)[C@H](OC3OC(C)C(OC4OCC(O)C(O)C4O)C(O)C3O)[C@@H]2O)C(O)C1O (stereo not given in full)
inactive: activity change, negative = cytotoxicity (OV90) -0.616% [at 6.55 µM] | activity change, negative = cytotoxicity (PA-1) 13.7% [at 6.55 µM] | activity change, negative = cytotoxicity (SKOV3) 33.2% [at 6.55 µM] | activity change, negative = cytotoxicity (Tov-21-G) 2.01% [at 6.55 µM] | activity change, negative = cytotoxicity (Tov112D) 5.09% [at 6.55 µM]

COc1c2cc(c(O)c1OC)CCCCC(O)CCc1ccc(O)c-2c1 (stereo not given)
inactive: Potency (OV90) | Potency (PA-1) | Potency (SKOV3) | Potency (Tov-21-G) | Potency (Tov112D)

Cc1ccc(C)c(S(=O)(=O)n2cnc3ccccc32)c1
inactive: Potency (OV90) | Potency (PA-1) | Potency (SKOV3) | Potency (Tov-21-G) | Potency (Tov112D)

CCCc1[nH]nc2c1C(c1cc(Cl)cc(Cl)c1O)C(C#N)=C(N)O2 (stereo not given)
inactive: Potency (OV90) | Potency (PA-1) | Potency (SKOV3) | Potency (Tov-21-G) | Potency (Tov112D)

COC(=O)C1=COC(OC2OC(CO)C(O)C(O)C2O)C2C(C)C(OC(C)=O)C(OC(=O)c3ccccc3)C12 (stereo not given)
inactive: Potency (OV90) | Potency (PA-1) | Potency (SKOV3) | Potency (Tov-21-G) | Potency (Tov112D)

CC(=O)OC1C(C)C2C(OC3OC(CO)C(O)C(O)C3O)OC=C(C(=O)O)C2C1OC(=O)c1ccccc1 (stereo not given)
inactive: Potency (OV90) | Potency (PA-1) | Potency (SKOV3) | Potency (Tov-21-G) | Potency (Tov112D)

O=C(O)[C@H]1Cc2ccccc2CN1
inactive: activity change, negative = cytotoxicity (OV90) 0.2% [at 6.55 µM] | activity change, negative = cytotoxicity (PA-1) 3.48% [at 6.55 µM] | activity change, negative = cytotoxicity (SKOV3) 14.2% [at 6.55 µM] | activity change, negative = cytotoxicity (Tov-21-G) 4.78% [at 6.55 µM] | activity change, negative = cytotoxicity (Tov112D) 19.2% [at 6.55 µM]

C/C(=C\CC[C@H](CO)[C@@H]1CC[C@]2(C)C3=C(CC[C@@]12C)[C@@]1(C)CCC(=O)C(C)(C)C1CC3)C(=O)O (stereo not given in full)
inactive: Potency (OV90) | Potency (PA-1) | Potency (SKOV3) | Potency (Tov-21-G) | Potency (Tov112D)

CC1(C(=O)O)CCCC2(C)C3CCC4CC3(CCC12)CC4C(=O)O (stereo not given)
inactive: Potency (OV90) | Potency (PA-1) | Potency (SKOV3) | Potency (Tov-21-G) | Potency (Tov112D)

C[C@@H]1O[C@@H](O[C@H]2[C@H](O[C@H]3[C@H](O[C@H]4CC[C@@]5(C)C(CC[C@]6(C)C5CC=C5[C@@H]7CC(C)(C)C[C@@H](O)[C@]7(C)CC[C@]56C)[C@@]4(C)CO)O[C@H](C(=O)O)[C@@H](O)[C@@H]3O)O[C@H](C(=O)O)[C@H](O)[C@@H]2O)[C@H](O)[C@H](O)[C@H]1O (stereo not given in full)
inactive: activity change, negative = cytotoxicity (OV90) 2.01% [at 11.6 µM] | activity change, negative = cytotoxicity (PA-1) 0.484% [at 11.6 µM] | activity change, negative = cytotoxicity (SKOV3) 10.8% [at 11.6 µM] | activity change, negative = cytotoxicity (Tov-21-G) 13.2% [at 11.6 µM] | activity change, negative = cytotoxicity (Tov112D) 5.35% [at 11.6 µM]

CCCCCOc1ccc(-c2cc(-c3ccc(C(=O)N[C@H]4C[C@@H](O)[C@@H](O)NC(=O)C5[C@@H](O)[C@@H](C)CN5C(=O)C([C@H](O)CC(N)=O)NC(=O)C([C@H](O)[C@@H](O)c5ccc(O)c(OS(=O)(=O)O)c5)NC(=O)C5C[C@@H](O)CN5C(=O)C([C@@H](C)O)NC4=O)cc3)no2)cc1 (stereo partly drawn) (X2-[Orn(4R-OH,5R-OH)][ξThr(3R)][ξPro(4R-OH)][ξhTyr(3S-OH,4S-OH,3'-OSO3H)][ξGln(3R-OH)][X3]; lactam 1-C)
inactive: Potency (OV90) | Potency (PA-1) | Potency (SKOV3) | Potency (Tov-21-G) | Potency (Tov112D)

C=C1CCC(OC(C)=O)C2(C)CC3OC(=O)C(C)=C3CC12 (stereo not given)
inactive: Potency (OV90) | Potency (PA-1) | Potency (SKOV3) | Potency (Tov-21-G) | Potency (Tov112D)

CC(C)C1NC(=O)C2CCCN2C1=O (stereo not given)
inactive: Potency (OV90) | Potency (PA-1) | Potency (SKOV3) | Potency (Tov-21-G) | Potency (Tov112D)

COc1cc(/C=C/C(=O)O[C@H]2[C@H](O)[C@@H](CO)O[C@@]2(CO)O[C@H]2O[C@H](CO)[C@@H](O)[C@H](O)[C@H]2O)cc(OC)c1O
inactive: Potency (OV90) | Potency (PA-1) | Potency (SKOV3) | Potency (Tov-21-G) | Potency (Tov112D)

CC(C)=CCC[C@](C)(O[C@@H]1O[C@H](CO[C@@H]2OC[C@H](O)[C@H](O)[C@H]2O)[C@@H](O)[C@H](O)[C@H]1O)[C@H]1CC[C@]2(C)[C@@H]1[C@H](O)C[C@@H]1[C@@]3(C)CC[C@H](O[C@@H]4O[C@H](CO)[C@@H](O)[C@H](O)[C@H]4O[C@@H]4O[C@H](CO)[C@@H](O)[C@H](O)[C@H]4O)C(C)(C)[C@@H]3CC[C@]12C
inactive: Potency (OV90) | Potency (PA-1) | Potency (SKOV3) | Potency (Tov-21-G) | Potency (Tov112D)
